# Bioassay records from PubChem.
# GRK2 aptamer HTS = human GRK2 inhibition via aptamer displacement; P25098; bead flow cytometry, FAM-aptamer displacement from GRK2; inhibition of aptamer binding, % at 10 µM; 330,000 tested, 0.59% active; AID 488847;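 active = inhibition of aptamer binding above 40%, roughly 3 SD of noise, on plates passing a quality check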;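 also: median bead fluorescence of bound FAM aptamer so fluorescent compounds give negative values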
# Yeast superoxide = caloric restriction mimetics inhibiting age-related superoxide in yeast | S. cerevisiae aged cells, superoxide DHE fluorescence; hits give low values | superoxide response (% of plate mean), % at 10 µM | 330,000 tested, 0.18% active;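 active = superoxide response under a set limit, about three screen SD below normal, cut at about 65% in these data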;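 also: yeast aged for seven days with compound at 30 °C before DHE staining; 100% = average MFI of all compound-treated wells on the plate with controls excluded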
# Efflux pump inh = antifungal efflux pump inhibition, Nile Red retention; S. cerevisiae Candida pump triplex; inhibition, % at 10 µM; 330,000 tested, 0.44% active;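 active = plate passing quality check with inhibition over a set limit, or well fluorescence over plate mean plus 4 SD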;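 also: Nile Red retained in pooled yeast measured as flow cytometry median fluorescence; 0% = buffer negative control and 100% = Enniatin B positive control; higher means more Nile Red kept so more efflux inhibition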
# ATG4B inhibitor = blocks human ATG4B protease cleavage of LC3 substrate. 340,000 tested, 0.51% active. Q9Y4P1. AID 504462. ATG4B cleavage of LC3-PLA2, NBD-HPC fluorescence, 1 h. inhibition, % at 8.33 µM; in the data active = inhibition above about 40%
# Target sequence (Q9Y4P1 whole entry, looked up): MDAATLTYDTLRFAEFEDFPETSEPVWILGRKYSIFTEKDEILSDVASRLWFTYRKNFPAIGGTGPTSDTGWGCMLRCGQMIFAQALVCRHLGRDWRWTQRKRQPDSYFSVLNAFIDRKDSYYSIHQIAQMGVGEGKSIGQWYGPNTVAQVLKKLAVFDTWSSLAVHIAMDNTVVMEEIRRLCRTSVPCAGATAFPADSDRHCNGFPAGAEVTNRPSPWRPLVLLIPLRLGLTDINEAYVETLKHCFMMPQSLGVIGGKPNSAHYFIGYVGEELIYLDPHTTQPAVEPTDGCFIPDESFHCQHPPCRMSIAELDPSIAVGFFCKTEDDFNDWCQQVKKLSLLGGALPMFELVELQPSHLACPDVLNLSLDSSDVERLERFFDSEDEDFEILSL
# * hit, by the source's call; nt = no result shown. Only some compounds are listed: those with a hit (about 1.6% of all), similar ones and a draw of the others.
SMILES,GRK2 aptamer HTS,Yeast superoxide,Efflux pump inh,ATG4B inhibitor
N#C/C(=C/c1ccc(-c2cc(C(=O)O)cc(C(=O)O)c2)o1)c1nc2ccccc2s1,4.0,108.9,0.8*,nt
COc1ccccc1C1CCN(C(=O)c2ccccc2)CC1,18.0,95.6,-0.1,1.3
CC(=O)NC(Cc1ccccc1C)C(=O)NC1CCN(c2ncccc2[N+](=O)[O-])CC1 (configuration not stated),0.0,91.3,-0.1,nt
COc1ccc(COc2ncnc3ccc(Br)cc23)cc1F,1.0,104.8,0.2,-3.6
CCOc1ccc(NC(=O)CN(C)C(=O)c2c(-c3ccccc3Cl)noc2C)cc1OCC,1.0,98.3,0.1,-5.4
N#C/C(=C/c1ccc(O)c(O)c1)c1nc2ccccc2[nH]1,0.0,109.8,2.0*,-9.6
O=C1CCC(=O)N1OCCCOc1ccccc1,0.0,102.8,0.0,-5.5
CCCCN(CCCC)c1nc(-c2ccncc2)nc2ccccc12,0.0,65.4*,0.0,15.7
COc1ccccc1CCC(=O)Nc1ccc2c(c1)CN(Cc1ccc(CO)o1)CC2,0.0,115.7,0.0,15.7
O=C(COc1ccc(Cl)cc1)N1CCN(C(=O)c2cccs2)CC1,0.0,91.2,-0.1,-4.0
CCCCCNCC(=O)Nc1cccc(C(=O)Nc2cccc(C(F)(F)F)c2)c1,0.0,100.2,-0.1,1.2
COc1ccc(CNC(=O)COC(=O)CCC2CCCCC2)cc1,0.0,103.4,0.8,-3.0
COc1ccc2cc3c(N)nn(C(=O)c4cccc([N+](=O)[O-])c4)c3nc2c1,73.0*,114.9,0.6,7.3
COc1ccc(OC)c(NC(=O)COC(=O)c2cc3c(s2)CCC3)c1,42.0*,105.4,-0.1,3.7
O=C(Nc1ccc2c(c1)OCO2)C1CC(c2ccccc2Cl)=NO1 (configuration not stated),2.0,122.3,0.0,6.0
COc1cc(SC)ccc1C(=O)Nc1cccc(C2OCCCO2)c1,0.0,81.5,-0.1,-6.2
CCc1ccccc1N(CC(=O)NC1CCCCC1)C(=O)CNC(=O)c1ccco1,0.0,103.4,1.8,0.8
O=S(=O)(Cc1ccccc1)N1CCc2ccccc21,18.0,98.6,2.7*,nt
CC(C)(C)c1cc(C(=O)N/N=C/c2ccccc2O)n(-c2ccccc2)n1,99.0*,92.5,-0.2,39.8
Nc1cc2nsnc2cc1Br,12.0,122.1,-0.1,65.2*
CC1Sc2ccc(S(=O)(=O)CCC(=O)N3CCCC3)cc2NC1=O (configuration not stated),0.0,109.5,0.1,-4.3
Cn1c(-c2ccc(F)cc2)cc2onc(-c3c(F)cccc3Cl)c2c1=O,52.0*,96.7,0.0,1.4
C[C@]12c3[nH]c4cc(-c5ccco5)ccc4c3CCN1C(=O)[C@@H](CC(=O)NCCCn1ccnc1)C[C@@H]2C(=O)N1CCCCC1,52.0*,92.7,0.2,-3.8
COc1cc2c(cc1OC)C(c1ccccc1F)NCC2 (configuration not stated),1.0,96.8,0.0,0.8
COc1ccc(CC(=O)NNC(=O)COc2ccc(Cl)cc2C)cc1S(=O)(=O)N1CCOCC1,6.0,64.5*,-0.3,-5.6
SMILES,GRK2 aptamer HTS,Yeast superoxide,Efflux pump inh,ATG4B inhibitor
COC(=O)CSc1[nH]c2ccc(F)cc2c1[N+](=O)[O-],2.0,90.2,0.0,1.6
CC1CC(C)CN(S(=O)(=O)c2ccc(C(=O)OCC(=O)NCCN3C(=O)CSC3=O)cc2)C1 (configuration not stated),0.0,100.7,0.0,-10.6
O=C(COc1ccc2ccccc2c1Br)N1CCCCC1,87.0*,92.6,0.1,-7.5
Cc1ccc(CN2CCNC(=O)C2CC(=O)N(C)C2CCOCC2)cc1 (configuration not stated),2.0,99.0,-0.1,-0.7
CC(C)OC(=O)C(C(=O)C(F)(F)F)c1cc(NS(=O)(=O)c2ccc3ccccc3c2)c2ccccc2c1O (configuration not stated),0.0,123.2,-0.7,50.9*
O=C(CSc1ccsc1[N+](=O)[O-])NCc1ccco1,0.0,133.2,-0.1,-7.1
CC(C)(C)[C@H]1COC(=O)[C@H](NC(=O)OCC2c3ccccc3-c3ccccc32)C/C=C\C[C@@H](CC(=O)N[C@H](CO)Cc2ccccc2)C(=O)N1,97.0*,96.7,0.3,-7.1
CCn1c(SCC(O)c2ccccc2)nnc1-c1ccccc1 (configuration not stated),2.0,92.6,0.1,3.9
O=C1CC(=O)N(Cc2ccco2)C(=O)N1,89.0*,99.9,0.0,-1.9
O=C(Nc1ccc(Cl)c(Cl)c1)Nc1ccon1,2.0,106.5,6.5*,2.9
CC(C)N(CC#CC(O)(c1ccccc1)c1ccccc1)C(C)C,1.0,94.7,0.0,-8.0
CCN(CCC(=O)O)c1ccccc1,1.0,97.5,0.0,-12.8
CCCCCCCCCCCCCCCC[N+](C)(C)CC,0.0,73.5,1.8*,17.9
Cc1cccc(NC(=O)CNC(=O)c2cccc(-n3cccc3)c2)c1C,50.0*,102.0,0.2,13.7
COc1ccc(Br)cc1CN1CCSCC1,0.0,103.7,0.0,7.8
O=C(NC1CCCc2c1cnn2-c1cc(F)cc(F)c1)c1ccccn1 (configuration not stated),1.0,100.7,5.3*,1.1
CC(Nc1nc(-c2ccc(F)cc2)cs1)c1nc2cc(Cl)c(N3CCCCC3)cc2n1CCCO (configuration not stated),3.0,120.6,0.1,0.8
O=C(COC(=O)c1ccc2ncsc2c1)Nc1ccccc1Cl,1.0,39.7*,0.0,-8.9
COc1cccc(/C=C2\SC(=S)N(CCCC(=O)N3CCCC3)C2=O)c1,55.0*,108.4,0.0,-3.9
Cc1cc2c(n1-c1ccc(C(=O)O)cc1)CCCCC2,68.0*,102.7,0.3,nt
O=C(CSc1nc2c(cnn2-c2cccc(Cl)c2)c(=O)[nH]1)NCCC1=CCCCC1,0.0,60.6*,0.3,6.7
COc1ccc(/C=C/C(=O)NC(=S)NNC(=O)c2cnccn2)cc1,1.0,30.8*,0.1,-4.4
CC(C)Cc1nc2oc3c(N4CCN(CCO)CC4)ncnc3c2c2c1CCCC2,45.0*,99.5,0.0,-15.4
Cc1cccc(C)c1OCC(=O)N/N=C/c1ccncc1,42.0*,75.3,-0.2,-2.7
CCN(CC)C(=O)CSc1nc2c(sc(=S)n2-c2ccccc2)c(=O)n1-c1ccc(OC)c(OC)c1,0.0,114.5,0.0,-3.3
COc1cccc(/C=C2\SC(=S)N(CCCC(=O)N3CCCCC3CCO)C2=O)c1 (configuration not stated),3.0,96.6,0.1,-9.3
OCC[C@@H]1C[C@H](O)[C@@H](O)[C@@]2(OCCCc3ccccc32)O1,0.0,116.9,0.0,2.8
c1ccc(-c2csc(NC3CCCCC3)n2)cc1,1.0,113.8,1.2,15.3
N#CCC(=O)N/N=C/c1ccc(N2N=C(c3ccccc3)CC2c2ccccc2)cc1 (configuration not stated),67.0*,109.0,0.7,-13.8
Cc1cc(C)cc(NC(=O)NN2C(C)CCCC2C)c1 (configuration not stated),100.0*,72.8,0.1,-3.4
